The source made the active and inactive calls.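 How the source made its calls: active means peak inhibition of the KCNQ2 potassium channel above 30% at some tested dose, plus a fitted dose response curve; inactive means no inhibition at any dose, or no curve.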
The compounds below were run against Potassium voltage-gated channel subfamily KQT member 2 (Rattus norvegicus) (UniProt O88943) (assay: rat KCNQ2 channel inhibition, SAR follow-up, selectivity assay for KCNK9 inhibitor project, cell-based, FluxOR thallium flux, CRC set 2 (AID 588800)). Conditions: KCNQ2-expressing cells; series mostly up to 30 µM.
Sequence of Potassium voltage-gated channel subfamily KQT member 2 (Rattus norvegicus) (O88943 whole entry, looked up): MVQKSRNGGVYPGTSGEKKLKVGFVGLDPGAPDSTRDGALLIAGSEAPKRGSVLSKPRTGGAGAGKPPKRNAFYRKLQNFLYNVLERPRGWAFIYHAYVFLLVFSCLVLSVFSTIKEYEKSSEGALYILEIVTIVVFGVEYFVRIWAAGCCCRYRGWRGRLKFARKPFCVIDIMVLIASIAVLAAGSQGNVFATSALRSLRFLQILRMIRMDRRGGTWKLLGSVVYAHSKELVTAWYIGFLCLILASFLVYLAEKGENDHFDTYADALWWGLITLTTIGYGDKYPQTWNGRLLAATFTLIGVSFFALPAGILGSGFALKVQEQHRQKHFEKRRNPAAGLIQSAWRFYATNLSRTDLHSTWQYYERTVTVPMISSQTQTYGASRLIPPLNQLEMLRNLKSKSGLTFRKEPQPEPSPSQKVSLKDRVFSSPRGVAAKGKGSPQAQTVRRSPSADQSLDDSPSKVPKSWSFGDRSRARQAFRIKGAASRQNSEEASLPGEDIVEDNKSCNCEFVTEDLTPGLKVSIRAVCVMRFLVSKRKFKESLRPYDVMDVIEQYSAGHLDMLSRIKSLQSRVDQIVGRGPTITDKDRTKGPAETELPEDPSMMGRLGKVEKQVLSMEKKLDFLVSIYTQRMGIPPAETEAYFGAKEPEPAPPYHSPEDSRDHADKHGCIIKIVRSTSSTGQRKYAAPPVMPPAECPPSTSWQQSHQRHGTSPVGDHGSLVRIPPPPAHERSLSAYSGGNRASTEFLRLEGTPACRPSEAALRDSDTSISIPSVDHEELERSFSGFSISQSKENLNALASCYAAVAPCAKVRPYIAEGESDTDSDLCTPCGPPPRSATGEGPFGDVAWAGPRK

outcome, inactive:
CCOc1ccccc1NC(=O)c1cccc(NC(=O)C2CCOC2)c1 (configuration not stated)
CC(C1CC2CCC1C2)n1c(-c2cccc(Cl)c2)n[nH]c1=S (configuration not stated)
Cc1cccc(C(=O)Nc2cccc(NC(=O)c3ccncc3)c2)c1
COc1cccc(OC)c1C(=O)Nc1cccc(NC(=O)c2cccc(C)c2)c1
COc1ccccc1NC(=O)c1cccc(NC(=O)CC2CCCC2)c1
O=C(Nc1cccc(NC(=O)c2ccsc2)c1)c1ccccc1
Cc1ccccc1C(=O)Nc1cccc(NC(=O)c2ccccc2)c1
CCOc1ccccc1NC(=O)c1cccc(NC(=O)c2ccccc2OC(F)(F)F)c1
Cc1cccc(C(=O)Nc2cccc(NC(=O)c3ccccc3OCC(C)C)c2)c1
COc1ccccc1NC(=O)c1cccc(NC(=O)c2ccccc2OC)c1
COc1ccccc1C(=O)Nc1cccc(NC(=O)c2cccc(C)c2)c1
CCOc1ccccc1NC(=O)c1cccc(NC(=O)c2cccc(OC)c2)c1
CCOc1ccccc1NC(=O)c1cccc(NC(=O)c2cccc(Cl)c2)c1
O=C(Nc1cccc(NC(=O)c2cccc(F)c2)c1)c1ccccc1
O=C(Nc1cccc(NC(=O)c2ccccn2)c1)c1ccccc1
Cc1cccc(C(=O)Nc2cccc(NC(=O)c3ccccc3C(C)C)c2)c1
O=C(Nc1cccc(NC(=O)c2ccc(F)cc2)c1)c1ccccc1
